# Laboratory results as given in the supplement of paper PMC10646978.
# ± gives the standard deviation.
# Tests used:
# Conditions in all cases: modulator concentration 10 µM
# [1] = tested on: RAW-Dual (murine macrophage reporter line); assay: NF-kB reporter (SEAP) activity fold change vs agonist alone; higher = enhanced NF-kB activity
# Method in brief: (§1)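 RAW-Dual murine macrophage reporter cells were plated at 50 000 per well in 384-well plates, pin-transferred compound to 10 μM final, and pre-incubated for 1 hour at 37 °C before a PRR agonist was added and the cells incubated overnight. NF-κB activity was read from supernatant SEAP with QUANTI-Blue at 620 nm absorbance, and IRF activity from Lucia luciferase with QUANTI-Luc by luminescence. Each signal was expressed as fold change by dividing by the mean agonist-only control on the same plate. Two replicate plates were averaged, with errors obtained by propagation.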
# [2] = tested on: RAW-Dual (murine macrophage reporter line); assay: IRF reporter (Lucia luciferase) activity fold change vs agonist alone; higher = enhanced IRF activity
# Method in brief: as §1
# [3] = tested on: RAW-Dual (murine macrophage reporter line); assay: viability score (confluency relative to resting cells, overnight) (fraction); higher = more viable, active = viable (0.7 or more)
# Method in brief: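 RAW-Dual macrophages in 384-well plates were exposed overnight to compound at 10 μM final. Confluency was imaged with IncuCyte, and two confluency masks were generated with IncuCyte software over all imaged wells. The viability score is confluency expressed relative to resting cells. Compounds were called viable if both masks exceeded 70% of resting cells.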
# [4] = agonist: CpG ODN 1826 0.5 ug/mL
Compound,"NF-kB reporter [1, 4]",NF-kB reporter ([1]; agonist: LPS 0.1 ug/mL),NF-kB reporter ([1]; agonist: MPLA […]),IRF reporter ([2]; agonist: 3'3'-cGAMP 10 ug/mL),IRF reporter ([2]; agonist: LPS 0.1 ug/mL),IRF reporter ([2]; agonist: MPLA […]),viability score [3]
Cc1cc(OC2CN(C(=O)Cc3noc4ccccc34)C2)cc(=O)n1C1CC1,1.18 ± 0.072,1.08 ± 0.088,0.996 ± 0.043,0.919 ± 0.072,1 ± 0.061,0.957 ± 0.14,0.999 (active)
CSc1ccc(C2Nc3ccccc3-c3nnc(SCc4ccc(C)cc4)nc3O2)cc1 (stereo not drawn),0.817 ± 0.094,0.952 ± 0.047,1.19 ± 0.1,0.877 ± 0.058,1.08 ± 0.091,1.18 ± 0.14,1.01 (active)
O=C(Nc1ccc(Cl)cc1)C(Sc1ccccc1)c1ccccc1 (stereo not drawn),0.994 ± 0.11,1.02 ± 0.1,0.926 ± 0.065,0.989 ± 0.037,1.38 ± 0.26,1 ± 0.081,1.02 (active)
CC(=O)Nc1ccc(C(=O)Nc2ccc(Cl)cn2)cc1,1.16 ± 0.099,1.1 ± 0.085,1.09 ± 0.11,0.942 ± 0.04,0.94 ± 0.086,1.09 ± 0.15,1.04 (active)
C=C(C)CSC1=C(C#N)C(c2ccccc2)CC(=O)N1 (stereo not drawn),1.13 ± 0.091,0.954 ± 0.071,0.951 ± 0.092,0.772 ± 0.025,1.03 ± 0.15,0.999 ± 0.17,1.01 (active)
Cc1cc2ncn(CC3CCN(C(=O)COc4ccc(F)cc4)CC3)c2cc1C.O=C(O)C(=O)O,0.724 ± 0.07,1.06 ± 0.1,0.931 ± 0.047,0.908 ± 0.064,0.916 ± 0.09,0.814 ± 0.26,1 (active)
NC(=O)COc1ccc(Nc2nnc(-c3ccccc3)c3ccccc23)cc1,0.782 ± 0.083,0.806 ± 0.051,1.08 ± 0.093,0.747 ± 0.034,1.19 ± 0.069,1.23 ± 0.14,1.01 (active)
Nc1ncnc2c1ncn2C1OC(COP(=O)(O)O)C(O)C1O (stereo not drawn),1.9 ± 0.51,1.3 ± 0.089,1.55 ± 0.11,1.44 ± 0.052,1.19 ± 0.13,1.19 ± 0.14,0.97 (active)
CC(C)(CO)NC(=O)C(c1ccccc1)c1ccccc1,1.24 ± 0.14,0.961 ± 0.086,1 ± 0.041,0.937 ± 0.035,0.991 ± 0.051,0.896 ± 0.095,0.996 (active)
CC(C)(C)c1cc(C(=O)NN=Cc2ccc([N+](=O)[O-])cc2)[nH]n1,0.924 ± 0.12,0.953 ± 0.083,0.893 ± 0.09,0.858 ± 0.061,1.2 ± 0.11,1.02 ± 0.072,1.01 (active)
CC1Cc2ccccc2N1C(=O)c1cc2n(n1)CCCO2 (stereo not drawn),0.962 ± 0.076,0.949 ± 0.06,1.09 ± 0.12,0.903 ± 0.054,1.39 ± 0.082,1.44 ± 0.15,0.985 (active)
COc1ccc(NC(=O)CN2C(=O)c3ccccc3C2=O)c([N+](=O)[O-])c1,0.798 ± 0.064,0.948 ± 0.087,0.989 ± 0.11,0.963 ± 0.048,1.29 ± 0.082,1.36 ± 0.13,1.01 (active)
O=C(O)CCC(=O)c1ccc(-c2ccccc2)cc1,0.806 ± 0.11,0.842 ± 0.1,0.87 ± 0.07,0.931 ± 0.049,0.984 ± 0.087,0.999 ± 0.078,0.986 (active)
CC(NC(=O)C(=O)Nc1ccc(F)cc1)c1ccccc1 (stereo not drawn),0.972 ± 0.074,0.984 ± 0.18,0.939 ± 0.097,0.987 ± 0.069,1.22 ± 0.21,1.28 ± 0.2,0.994 (active)
